A selection: hits, their analogues and other compounds. The true share with any hit is near 19%.
HT1080 IDH1KD tx = HT-1080 IDH1 knockdown cell toxicity (counter line); actives 2% (n = 360,000); HT-1080 IDH1 knockdown viability, ATP luminescence, 48 h; Potency, µM (highest dose often 46.1 µM), most hits filed as cytotoxic
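Using the IDH1-knockdown HT-1080 line run in the same batch and compound series as the NT line, viability after 48 h at 37 °C was determined by CellTiter-Glo luminescence and expressed as % activity.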
DT40 TDP1 CPT = DT40-hTDP1 cell growth loss with CPT; chicken DT40 Tdp1-/-;hTDP1 cells + 20 nM CPT, ATP luminescence, 48 h; AID 686979; Potency, µM (doses to about 46.2 µM), usual class: inhibitors; actives 12% (n = 420,000); further: nearly all actives have a fitted effect of over 55% in size
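Chicken DT40 Tdp1-/- cells complemented with human TDP1, 400 cells/well, exposed to compounds plus 20 nM camptothecin for at least 48 h at 37 C; viability read as ATP content by CellTiter-Glo luminescence.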
DT40 TDP1 no CPT = qHTS for Inhibitors of human tyrosyl-DNA phosphodiesterase 1 (TDP1): qHTS in cells in absence of CPT | actives 15% (n = 420,000) | DT40 Tdp1-/- hTDP1 cells, no CPT, ATP luminescence, 48 h | Potency, µM (series often up to 46.2 µM), hits mostly inhibitors; further: nearly all actives have a fitted effect of over 55% in size
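Compound effects on proliferation are scored in DT40 Tdp1-/-;hTDP1 cells in the absence of CPT. ATP levels (CellTiter-Glo luminescence) are recorded after a ≥48 hr, 37 °C incubation.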
KB-V1 MDR tox = KB-V1 MDR subline cytotoxicity; KB-V1 MDR cells viability, CellTiter-Glo, 72 h; Potency, µM (titrated, usually from 46.1 µM), hits mostly cytotoxic; actives 3.4% (n = 400,000); further: nearly all actives have a fitted effect of over 60% in size
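In this primary screen, KB-V1 cells overexpressing P-gp are incubated with library compounds (lowest to highest concentration) for 72 h at 37 degrees C before a luminescent ATP viability read.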
KB-3-1 cytotox = KB-3-1 parental cell cytotoxicity. actives 1.4% (n = 400,000). KB-3-1 viability, CellTiter-Glo ATP luminescence, 72 h. Potency, µM (top dose mostly 46.1 µM), actives largely listed as cytotoxic; further: nearly all actives have a fitted effect of over 60% in size
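Luminescent ATP read-out (CellTiter-Glo) measures survival of drug-naive KB-3-1 cells after 72 h compound exposure at 37 °C. Titration series was screened from lowest to highest concentration, with DMSO vehicle plates as background controls.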
HT1080NT lethal = kills 2HG-producing HT-1080-NT fibrosarcoma cells | actives 1.6% (n = 360,000) | AID 686970 | Potency, µM (top dose mostly 46.1 µM), most hits filed as cytotoxic | HT-1080-NT fibrosarcoma viability, CellTiter-Glo ATP luminescence, 48 h;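 further: NT is the 2HG producing partner of a matched IDH1 knockdown line; nearly all actives have a fitted effect of over 55% in size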
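Viability of the 2HG-overproducing fibrosarcoma line after 48 hours of compound exposure at 37 degrees C was determined by luminescence with CellTiter-Glo, and concentration-effect curves were then fitted and categorized.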
A number is an active result; – = inactive; ? = inconclusive; · = not tested or not shown; [ ] = remark or other dose. The call rests on the fitted dose curve; in most records, active means well fitted curve in the direction sought with a large enough effect; inconclusive means small, poorly fitted or top-dose-only effect, or another doubt; inactive means no such curve, though single readings can be large; an effect the other way counts as inactive or inconclusive.

SMILES | HT1080 IDH1KD tx | DT40 TDP1 CPT | DT40 TDP1 no CPT | KB-V1 MDR tox | KB-3-1 cytotox | HT1080NT lethal
Nc1c(C(=O)c2ccc(Cl)cc2)sc2c1c(=O)[nH]c(=O)n2-c1ccccc1 | – | – | – | – | – | –
CC1(C(=O)NC2CCCCCCC2)CCC(=O)N1Cc1cccs1 (configuration not stated) | – | – | – | – | – | –
COc1ccc(CNc2cc(NCCCO)c([N+](=O)[O-])c3nonc23)cc1 | – | 21µM | 6.5µM | – | – | –
O=C1Nc2ccccc2-n2nnnc2C1N1CCN(c2ccc(C(F)(F)F)cn2)CC1 (configuration not stated) | – | 16.4µM | 20.6µM | 20.6µM | ? | –
CCCCCCCC/C=C\C/C=C\C/C=C\CCCC(=O)NCCO | · | –[4.12 µM] | –[4.12 µM] | · | · | ·
CCc1c(C)nc2ncnn2c1N1CCC(C(=O)NCc2cccc(OC)c2)CC1 | ? | ? | ? | 23.1µM | ? | –
CCCc1cc(NCc2ccccn2)n2c(nc3ccccc32)c1C#N | – | ? | 18µM | ? | – | –
Cc1c(C(=O)Nc2ccccc2Br)oc2ccc(S(=O)(=O)N3CCCCC3)cc12 | · | ? | ? | – | – | ·
O=C(CCC1CCN(C(=O)C2CC=CCC2)CC1)Nc1ccccc1 (configuration not stated) | – | ? | 21µM | 16µM | – | –
COc1ccc(CCNC(=O)CCc2nnc(Cc3ccc4c(c3)OCO4)o2)cc1 | – | 23µM | 18µM | – | – | –
CCCSc1ncc(Cl)c(C(=O)Nc2ccc(S(=O)(=O)N(C)c3ccccc3)cc2)n1 | · | ? | 21µM | · | · | ·
COc1ccc(-n2cc(C(=O)NCCc3ccc(C)cc3)c3ccccc3c2=O)cc1 | · | ? | 20.6µM | · | · | ·
CC1(C(=O)NCCC(F)(F)F)Cc2c(-c3ccccc3)ccnc2O1 (configuration not stated) | ? | 6.5µM | 5.8µM | 21µM | ? | –
Cc1cc(=O)[nH]c(N/N=C/C2=C(N3CCOCC3)C(=C\c3ccc(Cl)cc3)/CC2)n1 | – | 21µM | 16µM | ? | – | –
OCc1cccc(-c2cnc3c(Nc4cccc(OC(F)(F)C(F)F)c4)nccn23)c1 | ? | ? | 16µM | – | – | ?
Cc1cc2c(cc1C)-n1nnnc1C(N(C)Cc1ccccc1)C(=O)N2 (configuration not stated) | – | 20.6µM | 14.6µM | ? | – | –
CNC(=S)N1N=C(c2ccc(Br)cc2)CC1c1ccc(Br)cc1 (configuration not stated) | – | 15µM | 12µM | – | – | –
Cc1nc(NC(=O)c2ccco2)sc1-c1csc(Nc2ccc(Cl)cc2)n1 | – | 20.6µM | 16.4µM | – | ? | –
COc1cccc(C(=O)N/N=C/c2ccc(Oc3ccc([N+](=O)[O-])cn3)c(OC)c2)c1 | – | 20.6µM | ? | – | ? | –
Cc1cccc(-c2nc3cc(NC(=O)C4CCCO4)ccc3o2)c1 (configuration not stated) | – | ? | ? | 13µM | – | –
O=C1NC2CCCCC2C(=O)N1OS(=O)(=O)c1ccccc1 (configuration not stated) | ? | 2.59µM | 11.6µM | – | ? | –
CC(=O)c1ccccc1-c1ccc2c(c1)CC(CNC(=O)C[C@@H]1C[C@@H](C)NC(=S)N1)O2 (some centres not stated) | · | –[9.04 µM] | – | · | · | ·
S=C(NCCc1ccccc1)N/N=C/c1c(Cl)cccc1Cl | – | ? | 16.4µM | – | – | –
NC(=O)c1ccc(-n2nnnc2SCc2ccccc2)cc1 | – | – | ? | – | – | –
O=C(NCc1ccc(F)cc1)C1CCN(C(=O)c2cnn(-c3ccccc3)c2-n2cccc2)CC1 | · | ? | ? | – | – | ·
CC(C)(C)c1ccc(CC(=O)N2CCC2(C)C(=O)NCc2ccc3c(c2)OCO3)cc1 (configuration not stated) | ? | ? | ? | – | – | ?
CCOC(=O)c1c(C)[nH]c(C(=O)OCC(=O)c2ccccc2)c1C | – | ? | ? | ? | – | –
OCc1nc2ccccc2n1CCCCOc1ccccc1 | – | ? | ? | – | – | –

High-throughput results (PubChem)
